Beta apoptosis: beta cell apoptosis inhibition; INS-1E cytokine-induced death, ATP luminescence, 48 h; percent of positive-control rescue, neutral wells zero; protection from apoptosis, % (concentration not given with the values); 300,000 tested, 0.8% active;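 active = Every replicate reaches about 75%, or at least half do and their mean reaches it too, limit read from the data; inconclusive = At least half of replicates reach the limit but their mean does not; inactive = Under half of replicates reach the limit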;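 note: 0% = cytokine-treated negative control wells and 100% = positive control rescue; higher means more ATP so stronger rescue from cytokine killing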
Mdm2-MdmX inh: disrupts the human Mdm2-MdmX interaction; 330,000 tested, 3% active; SaOS-2 split-luciferase Mdm2/MdmX complementation, luminescence; O15151+Q00987; inhibition, % at 8 µM; AID 485346;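 active = inhibition of at least 50% at 8 µM in the primary screen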
Target sequence (O15151 whole entry, looked up): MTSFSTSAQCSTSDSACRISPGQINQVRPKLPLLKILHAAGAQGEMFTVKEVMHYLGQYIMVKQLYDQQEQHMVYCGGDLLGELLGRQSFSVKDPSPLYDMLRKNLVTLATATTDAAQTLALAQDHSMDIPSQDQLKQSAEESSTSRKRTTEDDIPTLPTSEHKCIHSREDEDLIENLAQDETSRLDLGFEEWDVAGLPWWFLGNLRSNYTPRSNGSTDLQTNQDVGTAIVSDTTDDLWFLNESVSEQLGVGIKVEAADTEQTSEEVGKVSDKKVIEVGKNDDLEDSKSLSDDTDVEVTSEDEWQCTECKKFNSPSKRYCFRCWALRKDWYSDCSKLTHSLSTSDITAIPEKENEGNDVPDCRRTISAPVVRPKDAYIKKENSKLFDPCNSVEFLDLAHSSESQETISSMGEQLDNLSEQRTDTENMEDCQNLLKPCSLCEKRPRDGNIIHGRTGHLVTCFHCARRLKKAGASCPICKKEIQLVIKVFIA
Target sequence (Q00987 whole entry, looked up): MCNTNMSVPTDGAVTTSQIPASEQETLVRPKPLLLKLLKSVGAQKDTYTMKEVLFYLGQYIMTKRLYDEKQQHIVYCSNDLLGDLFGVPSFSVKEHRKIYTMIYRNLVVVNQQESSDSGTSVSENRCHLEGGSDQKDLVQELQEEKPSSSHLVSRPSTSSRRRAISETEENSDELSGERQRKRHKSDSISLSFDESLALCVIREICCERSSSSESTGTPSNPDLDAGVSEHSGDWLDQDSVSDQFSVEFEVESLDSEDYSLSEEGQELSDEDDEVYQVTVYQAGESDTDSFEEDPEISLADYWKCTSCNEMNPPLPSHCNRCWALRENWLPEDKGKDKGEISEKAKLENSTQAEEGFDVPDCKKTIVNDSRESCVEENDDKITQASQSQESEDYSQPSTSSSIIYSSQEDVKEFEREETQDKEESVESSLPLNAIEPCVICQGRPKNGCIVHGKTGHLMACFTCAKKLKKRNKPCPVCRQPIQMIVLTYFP
CSC inhib: blocks cancer stem cells; cancer stem cell-like cells viability, luminescence; inhibition, % at 7.5 µM; 300,000 tested, 1.1% active; in the data active = inhibition above about 75%; inconclusive = no clear call, values can overlap the other calls; tested in HMLE shEcad cells
Jurkat NFkB inh: inhibitors of the PMA/ionomycin-induced NF-kB reporter in Jurkat cells; PMA/ionomycin-induced NF-kB luciferase reporter, luminescence; inhibition, % at 4 µM; 330,000 tested, 0.53% active; AID 435003; in the data active = inhibition above about 50%
Gli-Sufu antag: antagonists of Gli-Sufu signaling; AID 588413; 340,000 tested, 0.74% active; Sufu-KO-LIGHT fibroblasts, Gli luciferase reporter luminescence; inhibition, % at 5 µM;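 active = inhibition above about 55%, limit read from the data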;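 note: 0% = DMSO-treated cells and 100% = wells with medium but no cells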
697 NFkB inh: lowers PMA/ionomycin-induced NF-kB signal in 697 B cells; 697 B-cell NF-kB luciferase reporter, 16 h; inhibition, % at 4 µM; 330,000 tested, 0.33% active; AID 435022; in the data active = inhibition above about 35%
Mdm2-MdmX conf: human Mdm2/MdmX binding inhibition, confirmed | shares compounds with Mdm2-MdmX inh | luminescent assay | inhibition, % at 8 µM | 10,000 tested, 55% active | AID 489028; in the data active = inhibition above about 40%
FLuc counter: full-length luciferase inhibition in Mdm2/MdmX counter-screen. shares compounds with Mdm2-MdmX inh. SaOS-2 full-length luciferase counterscreen, luminescence. inhibition, % at 8 µM. 6,200 tested, 77% active;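 active = mean inhibition at 8 µM reaching about 37%, which flags the compound as non-specific, limit read from the data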;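 note: p53-null SaOS-2 cells with luciferase driven by a doxycycline-inducible promoter; compound on cells about two nights before reading with doxycycline added after day one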
Starred values were filed as active, the others as inactive; ? = inconclusive; . = not tested or not shown. Most compounds without a hit are left out; they make up all but 4.5% or so of the library.

SMILES	Beta apoptosis	Mdm2-MdmX inh	CSC inhib	Jurkat NFkB inh	Gli-Sufu antag	697 NFkB inh	Mdm2-MdmX conf	others
COc1ccc(/C=N/N=C/c2ccc(OC)c(OC)c2)cc1OC	0	2	9	-19	7	0	.
CSc1ccc(S(=O)(=O)NCC(=O)OCC(=O)N2CCC(C)CC2)cc1[N+](=O)[O-]	2	10	-17	-3	8	20	.
Nc1nc(Nc2ccccc2)nc(NCc2ccccc2)c1[N+](=O)[O-]	7	19	57	-26	-11	-40	.
CC(C)N(C(=O)[C@H]1C[C@H](CC(=O)NCC23CC4CC(CC(C4)C2)C3)C(=O)N2CCc3c([nH]c4cc(CCC(=O)N(C)C)ccc34)[C@]12C)C(C)C	.	81*	.	.	19	15	43*	FLuc counter=60*
CCCOc1ccc(S(=O)(=O)Nc2ccccn2)c2ccccc12	-4	11	-8	-4	-15	4	.
O=C(O)C(c1ccccc1)C1(O)CC2CCC1C2 (stereo not given)	.	.	.	.	2	.	.
COc1c(C=O)c2c(c(OC)c1OC)-c1ccc(OC)c(=O)cc1C(NC(C)=O)CC2 (stereo not given)	.	.	.	.	43	.	.
N#CC1=C(SCC(N)=O)NC2=C(C(=O)c3ccccc32)C1c1ccc(Cl)cc1 (stereo not given)	13	50*	51	-31	5	-11	-8
CC(=O)Oc1c(I)cc(I)cc1C(=O)Nc1ccc(Cl)cc1	106*	90*	108*	-5	16	-39	53*	FLuc counter=19
O=C1c2cccc3cccc(c23)C(=O)N1CC1CCN(CC(O)COc2ccc3ccccc3c2)CC1 (stereo not given)	70	73*	103*	32	7	-15	38	FLuc counter=52*
CCN(C(=O)CSc1nc2n[nH]c(C)c2c(=N)n1-c1ccc(Cl)c(C)c1)c1cccc(C)c1	34	76*	42	9	9	5	21
COc1ccc(C(=O)OCC(=O)Nc2ccc([N+](=O)[O-])cc2OC)c(O)c1	9	84*	3	-8	12	12	8
COc1ccc(CC2=CC(=O)c3ccccc3C2=O)cc1	.	55*	55	16	5	-105	13
N#C/C(=N\Nc1ccc(Cl)cc1)C(=O)c1ccsc1	64	69*	61	-5	30	-75	39	FLuc counter=74*
Cc1c(C#N)c(O)n(CCO)c(=O)c1N=Nc1ccc2c(c1)COC2=O	14	91*	-5	3	1	11	19
CC(C)(C)OC(=O)[C@H](Cc1ccccc1)NC(=O)c1[nH]cnc1C(=O)N[C@@H](Cc1ccccc1)C(=O)OCc1ccccc1	-9	29	10	9	23	-29	.
Cc1oc(-c2cccc(Cl)c2)nc1CN1CCC(C(=O)NCCCN2CC(C)CC(C)C2)CC1 (stereo not given)	9	100*	-14	44	29	0	98*	FLuc counter=53*
Cc1csc2c(N3CCN(S(=O)(=O)c4ccc(Cl)cc4)CC3)ncnc12	-5	-2	4	12	8	2	.
c1cc2c(cc1C1CCCCC1)c1c3n2CCN=C3CCC1	37	53*	25	1	1	-31	23
Cc1cc(C)cc(NC(=O)C2CCN(S(=O)(=O)c3ccc4c(c3)NC(=O)C(C)S4)CC2)c1 (stereo not given)	5	47	11	17	5	-1	.
CCCCCCc1cc2cc(S(=O)(=O)c3ccc(Cl)cc3)c(=O)oc2cc1O	2	75*	87*	20	5	3	34
Cc1ccc(NC(=O)c2cnccn2)nc1	4	53*	-18	-59	-54	-63	-5
COC(=O)[C@]1(CC(C)C)N[C@H](c2ccc(-c3ccc(C(C)=O)cc3)cc2)[C@@H]2C(=O)N(C)C(=O)[C@@H]21	-3	14	.	-10	0	20	.
O=C(CC1C(=O)NCCN1Cc1ccccc1)NCCCOc1cccnc1 (stereo not given)	-4	19	-5	9	14	18	.
CC1CCN(c2cc(N3CCOCC3)c([N+](=O)[O-])cc2F)CC1	-10	-2	54	-5	7	-6	.
SMILES	Beta apoptosis	Mdm2-MdmX inh	CSC inhib	Jurkat NFkB inh	Gli-Sufu antag	697 NFkB inh	Mdm2-MdmX conf	others
CC(Sc1nnc(-c2cccnc2)n1N)C(=O)Nc1ccc2c(c1)OCCO2 (stereo not given)	.	8	.	2	34	9	.
CCOc1cc(NCc2ccccc2)c2ncn(C(C)C)c2c1	-5	11	.	1	0	3	.
CCCCCc1ccc(OCCCC[n+]2ccccc2)c(CCCCC)c1	87*	87*	2	45	83*	13	77*	FLuc counter=25
OC(CN1CCN(c2cccc(C(F)(F)F)c2)CC1)c1c[nH]c2ccccc12 (stereo not given)	-5	50	.	4	16	11	46*	FLuc counter=64*
COC(=O)C[C@H]1C=C[C@@H](C(C(=O)OC)C(=O)OC)CN1C(C)=O	.	.	.	.	-8	.	.
C=CCc1cccc(/C=N/NC(=O)CNc2ccccc2)c1O	90*	56*	63	-1	-1	11	55*	FLuc counter=33
C[C@H]1CN([C@@H](C)CO)C(=O)c2cccc(NC(=O)Nc3ccc(C(F)(F)F)cc3)c2O[C@@H]1CN(C)S(=O)(=O)c1ccc(Cl)cc1	37	58*	130*	2	7	8	14
Cc1cc(C)c(C#N)c(SCC(=O)c2ccc(Cl)cc2Cl)n1	10	74*	42	6	.	33	73*	FLuc counter=70*
CCOc1ccc(CNS(=O)(=O)c2cc(-c3cc(C)no3)ccc2OC)cc1OC	-2	5	13	-6	-19	-28	.
N#C/C(=N\Nc1cccc(Cl)c1)C(=O)c1ccccc1	47	71*	41	1	27	-39	20
Cc1ccc(CCC(=O)Nc2ccccc2C(=O)O)o1	.	-31	3	1	-18	-40	.
COc1ccc(/C=N/N=C/c2ccc(OC)cc2)cc1	-13	11	-7	-25	-26	-25	.
COc1ccccc1C(CNC(=O)c1ccc(C)c(S(=O)(=O)N2CCCCC2)c1)N1CCCC1 (stereo not given)	.	2	.	-9	10	-2	.
CCOc1ccc(N(C(=O)/C=C/C(=O)Nc2cc(C)on2)C(C(=O)NC2CCCC2)c2ccccc2C)cc1 (stereo not given)	.	81*	.	13	3	1	77*	FLuc counter=27
O=C1/C(=N\S(=O)(=O)c2cccs2)C([n+]2ccc(CCCc3ccccc3)cc2)=C([O-])c2ccccc21	104*	83*	93*	28	3	-5	52*	FLuc counter=41*
Cc1c(C(=O)N/N=C/c2cccc(O)c2)nnn1-c1nonc1N	-1	-9	-8	14	1	-15	.
CCN(CC)S(=O)(=O)c1ccc(NC(=O)Cn2c(=O)oc3ccccc32)cc1	-7	17	-19	4	31	7	.
O=C(CCl)NC(Cc1ccccc1)c1ccccc1 (stereo not given)	-3	74*	2	18	-3	10	51*	FLuc counter=44*
